The text below walks through data of PubChem BioAssay (Tox21).

Results filed as inconclusive are left out. A call without a number means that no potency is given here. Active and inactive are the calls of the source. Calls come from the whole dose curve. Positions of bridges follow the written chain, without caps; N, C: chain ends. Residues, ends and D or L forms follow the SMILES beside them.
Potency is the fitted concentration of half-maximal effect.

The experiment can be described thus: qHTS assay for small molecule disruptors of the mitochondrial membrane potential - cell viability (AID 720634). Note: nearly all actives have a fitted effect of over 20% in size. Particulars: HepG2 viability, ATP luminescence (CellTiter-Glo), 1 h; series mostly up to 83.2 µM. An excerpt:
U.S. Tox21 Program National Center for Advancing Translational Sciences [NCATS] NIH Chemical Genomics Center [NCGC] U.S. Environmental Protection Agency [EPA] National Institutes of Environmental Health Sciences [NIEHS] National Toxicology Program [NTP] U.S. Food and Drug Administration [FDA] Tox21 Assay Overview: Mitochondrial membrane potential (MMP), one of the parameters for mitochondrial function, is generated by mitochondrial electron transport chain that creates an electrochemical gradient by a series of redox reactions. This gradient drives the synthesis of ATP, a crucial molecule for various cellular processes. Measuring MMP in living cells is commonly used to assess the effect of chemicals on mitochondrial function; decreases in MMP can be detected using lipophilic cationic fluorescent dyes. […] The dye accumulates in the mitochondria of healthy cells as aggregates, with red fluorescence. The mitochondrial potential decreases and the dye could not accumulate in the mitochondria and remains in the cytoplasm in monomers, with green fluorescence. In addition to the mitochondrial potential assay, these cells were also used to test the cytotoxicity by determining the cell viability in the culture based on the quantitation of ATP present. The cytotoxicity was measured in the same assay well of MMP assay.
Tox21 Assay Protocol Summary: 2,000 HepG2 cells in 5 uL/well were dispensed into black, clear-bottom 1536-well plates using a Multidrop Combi (Thermo Scientific) dispenser. The assay plates were incubated for an overnight at 37 C to allow cells to attach to the wells, followed by the transfer of 23 nL compound or DMSO vehicle by a pin tool (Kalypsys). The plates were incubated for 1 hr at 37 C and 5% CO2, followed by the addition of 5 uL of 2X m-MPI dye into each well using Flying Reagent Dispenser (Aurora Discovery) and then CellTiter-Glo reagent was added at 4 uL/well and incubated 30 min at room temperature. Then luminescence intensity was quantified on a ViewLux CCD-based plate reader.
Regarding `O=C(Nc1ccc(Br)cc1)c1cc(Br)c(Br)s1`, the Potency is 3.35 µM (active). The result for `NC[C@@H]1O[C@H](O[C@H]2[C@@H](O)[C@H](O[C@@H]3[C@@H](O)[C@H](N)C[C@H](N)[C@H]3O[C@H]3O[C@H](CN)[C@@H](O)[C@H](O)[C@H]3N)O[C@@H]2CO)[C@H](N)[C@@H](O)[C@@H]1O` reads “inactive”; that for `CC1=C(/C=C/C(C)=C/C=C/C(C)=C/C=C/C=C(C)/C=C/C=C(C)/C=C/C2=C(C)C(=O)CCC2(C)C)C(C)(C)CCC1=O`, “inactive”.

On to `CC[N+](C)(C)Cc1ccccc1Br`, for which the Potency entry was “inactive”. The result for `CC(O)[C@@H]1NC(=O)[C@H](CCCCN)NC(=O)[C@@H](Cc2c[nH]c3ccccc23)NC(=O)[C@H](Cc2ccccc2)NC(=O)[C@@H](NC(=O)[C@H](N)Cc2ccccc2)CSSC[C@@H](C(=O)N[C@H](CO)[C@@H](C)O)NC1=O` (stereo not given in full) reads “inactive”; that for `Clc1cc(Cl)c(OCC#CI)cc1Cl`, 9.44 µM (active). The result for `C[N@+]12CCCC[C@@H]1CCC(=C(c1cccs1)c1cccs1)C2` reads “inactive”; that for `C=C1C(=C/C=C2\CCC[C@]3(C)[C@@H]([C@H](C)CCCC(C)(C)O)CC[C@@H]23)C[C@@H](O)C[C@@H]1O`, “inactive”; that for `CCCc1ccc(C(=O)O)cc1`, “inactive”. `O=C(O)COc1ccc(CCNS(=O)(=O)c2ccccc2)s1`: the Potency result is “inactive”. Turning to `CCC(=O)O[C@@H]1CC(=O)O[C@H](C)C/C=C/C=C/[C@H](O)[C@H](C)C[C@H](CC=O)[C@H](O[C@@H]2O[C@H](C)[C@@H](O[C@H]3C[C@@](C)(O)[C@@H](OC(=O)CC)[C@H](C)O3)[C@H](N(C)C)[C@H]2O)[C@H]1OC`, the Potency entry was “inactive”. For the molecule `C=C1CC[C@H](O)CC1=C/C=C1\CCC[C@]2(C)[C@@H]([C@H](C)CC[C@@H](O)C(C)(C)O)CC[C@@H]12`, the Potency entry was “inactive”. `COc1ccc(C(=O)Nc2ccccc2CCC2CCCCN2C)cc1` (stereo not given): the Potency result is “inactive”.

Take `CC1(C)N=C(N)N=C(N)N1c1ccc(Cl)cc1`: the Potency result is “inactive”.

For `NC[C@@H]1O[C@H](O[C@H]2[C@@H](O)[C@H](O[C@@H]3[C@@H](O)[C@H](N)C[C@H](N)[C@H]3O[C@H]3O[C@H](CO)[C@@H](O)[C@H](O)[C@H]3N)O[C@@H]2CO)[C@H](N)[C@@H](O)[C@@H]1O`, the Potency entry was “inactive”. The result for `Cn1c(O)c(N=NC(N)=S)c2ccccc21` reads “inactive”; that for `CCc1ccc(S(=O)(=O)O)cc1`, “inactive”.

As to `N[C@H](CC(=O)O)C(=O)O`, the Potency entry is “inactive”. `CCCCCCCCCCCCCCCCCC(=O)[O][Al]`: the Potency entry was “inactive”. For `CCC(=O)c1ccc2c(c1)N(CCCN1CCN(CCO)CC1)c1ccccc1S2`, the Potency result is “inactive”. The result for `OCCO[C@@H]1[C@@H](O)[C@H](O)[C@@H](CO)O[C@@H]1O` reads “inactive”; that for `COc1cc(S(C)=O)ccc1-c1nc2ncccc2[nH]1` (stereo not given), “inactive”; that for `O=C(Nc1ccc(/C=C/c2ccc(NC(=O)c3cc(S(=O)(=O)O)c4cccnc4c3O)cc2S(=O)(=O)O)c(S(=O)(=O)O)c1)c1cc(S(=O)(=O)O)c2cccnc2c1O`, “inactive”. As to `CN1CCC(CN2c3ccccc3Sc3ccccc32)C1` (stereo not given), the Potency result was “inactive”. Turning to `CC(O)[C@@H]1NC(=O)[C@H](Cc2ccccc2)NC(=O)[C@H](C(C)O)NC(=O)[C@H](CCCCN)NC(=O)[C@H](Cc2c[nH]c3ccccc23)NC(=O)[C@H](Cc2ccccc2)NC(=O)[C@H](Cc2ccccc2)NC(=O)[C@H](CC(N)=O)NC(=O)[C@H](CCCCN)NC(=O)[C@@H](NC(=O)CNC(=O)[C@H](C)N)CSSC[C@@H](C(=O)O)NC(=O)[C@H](CO)NC1=O` (stereo not given in full), the Potency entry was “inactive”. To `O=C(CCCN1CCC(n2c(=S)[nH]c3ccccc32)CC1)c1ccc(F)cc1` belongs “inactive”. The result for `CCN(CC)CCOc1ccc(-c2nc3cc(Cl)ccc3s2)cc1` reads “inactive”; that for `c1ccc2c(c1)Sc1ccccc1N2CCN1CCCC1`, “inactive”. On to `Cc1nnc(C(C)C)n1C1C[C@H]2CC[C@@H](C1)N2CC[C@H](NC(=O)C1CCC(F)(F)CC1)c1ccccc1` (stereo not given in full), for which the Potency result was “inactive”. The result for `COc1ccc(C[C@H](N)C(=O)N[C@H]2[C@@H](O)[C@H](n3cnc4c(N(C)C)ncnc43)O[C@@H]2CO)cc1` reads “inactive”.

Turning to `C#C[C@]1(O)CC[C@H]2[C@@H]3CCC4=C(CCC(=O)C4)[C@H]3CC[C@@]21C`, the Potency entry is “inactive”. Consider `NCCCC[C@H](NC(=O)[C@@H]1CCCN1C(=O)[C@@H]1CSSC[C@H](NC(=O)CNC(=O)CNC(=O)CN)C(=O)N[C@@H](Cc2ccc(O)cc2)C(=O)N[C@@H](Cc2ccccc2)C(=O)N[C@@H](CCC(N)=O)C(=O)N[C@@H](CC(N)=O)C(=O)N1)C(=O)NCC(N)=O` (H-GGGCYFQNCPKG-NH2; disulfide 4-9), for which the Potency entry is “inactive”.

As to `S=C=Nc1ccc(N=C=S)cc1`, the Potency result is “inactive”.

With `O=C(O)c1c(Cl)c(Cl)c(Cl)c(Cl)c1-c1c2cc(I)c(=O)c(I)c-2oc2c(I)c(O)c(I)cc12`, the Potency result was “inactive”. The result for `Cc1c(O)cc2c(c1C)O[C@](C)(CCC[C@H](C)CCC[C@H](C)CCCC(C)C)CC2` reads “inactive”; that for `CCCCCCCCCCCCCCCC(=O)O[C@@H]1[C@@H](O)[C@@H](O)[C@@H]([C@H](NC(=O)[C@@H]2C[C@@H](CCC)CN2C)[C@H](C)Cl)O[C@@H]1SC`, “inactive”; that for `O=C(NNCNNC(=O)c1ccncc1)c1ccncc1`, “inactive”. The result for `CN(C(=O)CO)c1c(I)c(C(=O)NCC(O)CO)c(I)c(C(=O)NCC(O)CO)c1I` (stereo not given) reads “inactive”; that for `CCOC(=O)Nc1ccc2c(c1)N(C(=O)CN(C)C)c1ccccc1CC2`, “inactive”; that for `CC(C)CN(C[C@@H](OP(=O)(O)O)[C@H](Cc1ccccc1)NC(=O)O[C@H]1CCOC1)S(=O)(=O)c1ccc(N)cc1`, “inactive”.
